The whole screen tested about 2,400 compounds, of which about 750 (31%) were called active. Not all results are given here. A number with no mark means an inactive call.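 The calls were made as follows: active = mean activation across replicates above the hit cutoff set in the earlier primary screen (cut at about 8% in these data); inactive = the rest.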

The target of this assay is Melanocortin receptor 4 (Homo sapiens) (UniProt P32245). The assay can be described thus: activators of MC4R arrestin recruitment – cell-based, luminescence, U2OS, confirmation (AID 602192). The settings on record: U2OS MC4R beta-arrestin recruitment, at 8.9 µM, active compounds read high, scaled DMSO 0%, Melanotan II 100%.
Chain of Melanocortin receptor 4 (Homo sapiens) (P32245 whole entry, looked up): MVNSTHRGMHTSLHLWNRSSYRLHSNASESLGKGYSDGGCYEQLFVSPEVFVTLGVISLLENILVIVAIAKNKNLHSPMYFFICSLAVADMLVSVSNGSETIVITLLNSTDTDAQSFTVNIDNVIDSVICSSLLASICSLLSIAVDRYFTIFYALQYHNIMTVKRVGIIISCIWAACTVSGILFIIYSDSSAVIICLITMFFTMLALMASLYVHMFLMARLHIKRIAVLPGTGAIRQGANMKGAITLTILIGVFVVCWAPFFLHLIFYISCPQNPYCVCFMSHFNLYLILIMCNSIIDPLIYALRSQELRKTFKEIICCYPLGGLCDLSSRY
Regarding `COc1ccc(C)c(Cn2c(-c3nonc3N)nc3ccccc32)c1`, the activation was -0.25%.
As for `CN(C)C(=O)c1cccc(-c2cnc3c(NC=O)cc(-c4ccc(F)cc4)cn23)c1`, the figure is 9.94% (active); as for `O=C(Nc1nc(-c2ccc(-c3ccccc3)cc2)cs1)c1cnccn1`, 10.5% (active); as for `CC(=O)c1cccc(-c2cnc3c(NC=O)cc(-c4ccc(N(C)C)cc4)cn23)c1`, 17.7% (active).
For the compound `CCCCCCCCCCOC(=O)Cn1c(COc2ccc(C)cc2)[n+](C)c2ccccc21`, the activation was 29.9% (active).
With `O=C(OC12CC3CC(CC(C3)C1)C2)c1ccc(NCc2cc(O)ccc2O)cc1`, the activation was 5.55%.
On to `Cc1c(-c2ccccc2)n[nH]c1C(=O)N=Nc1c(O)[nH]c2ccccc12`, for which the activation is 3.31%.
In the case of `CCCCN1CC(C)(C)[C@H](CC(=O)Nc2ccc(Br)cc2)C1=O`, the activation was 1.84%.
With `Cc1ccc(CCC(=O)Nc2ncc(Cc3cc(Cl)ccc3Cl)s2)o1`, the activation is 15.2% (active).
`Cc1ccc(Nc2nnc(SCC(=O)c3cc4ccccc4o3)s2)cc1C`: the activation is 1.84%.
On to `Cc1ccccc1NC(=O)c1ccc(COc2ccc3c(C)cc(=O)oc3c2)cc1`, for which the activation was 28.2% (active).
Regarding `O=C(NC1CCCCCC1)c1cccnc1Sc1ccc(Cl)cc1`, the activation is 0.48%.
As for `COc1ccc(OCC(=O)Nc2ccc(N3CCC(C)CC3)cc2)cc1`, the figure is 2.6%; as for `COC(=O)c1sccc1NC(=O)c1cc(OC)c(OC)c(OC)c1`, 3.33%.
With `Cc1ccc(-n2cc3ccc([N+](=O)[O-])cc3n2)cc1`, the activation is 5.74%.
Turning to `COC(=O)c1c(C)[nH]c(C(=O)/C=C/c2ccc(Cl)cc2)c1C`, the activation was 2.58%.
For `CCCOc1ccc(C(=O)C(CCC(CNCC)C(=O)c2ccc(OCCC)cc2)CNCC)cc1` (configuration not stated), the activation is 47% (active).
As for `Cc1ccc(-c2csc(NC(=O)Cn3[nH]c(=O)c4ccccc4c3=O)n2)cc1`, the figure is 2.98%.
Consider `COc1ccc(C(=O)n2nc(-c3ccc(C)cc3)nc2N)cc1OC`, for which the activation is 0.77%.
Under `COc1ccc(Nc2ncnc3sc(-c4ccccc4)cc23)c(OC)c1` stands 5.2%; under `COc1ccc(-c2cc(NC=O)c3ncc(-c4ccccc4)n3c2)cc1OC`, 17.6% (active).
Under `O=C(c1cc(-c2cccc(O)c2)on1)N1CCc2ccccc2C1` stands -1.12%; under `Cc1cc(/C=C(/C#N)C(=O)Nc2ccc(Cl)cc2)c(C)n1-c1cccnc1`, 0.76%.
For `N#CC(=C1SC=CS1)c1nc(-c2ccccc2)cs1`, the activation is -2.79%.
As for `Cc1ccc(NC(=O)Nc2ccccc2)c(Br)c1`, the figure is 3.05%; as for `Cc1cc(OCc2cc(C(=O)NCc3cc(C(C)C)no3)no2)cc(C)c1Cl`, -1.7%.
Take `CCN1CCC2(CC1)N=C(c1ccc(F)cc1)C(=S)N2C(=O)c1ccc(C)cc1`: the activation was 6.69%.
Turning to `COc1ccccc1NC(=O)Nc1nnc(Cc2ccc(F)cc2)s1`, the activation is 4.89%.
Regarding `COc1ccc2sc(-c3ccc(S(C)(=O)=O)cc3)c(C#Cc3cncn3C)c2c1`, the activation was 27.1% (active).
With `CCOC(=O)c1c(-c2ccccc2)oc2cc(Br)c(O)c(C=O)c12`, the activation was 12.2% (active).
As for `CCOC(=O)c1nn(-c2ccccc2F)c2nc(Nc3ccccc3)cc(=O)n12`, the figure is 2.15%.
Under `Cc1ccc2nc(-c3ccncc3)cc(C(=O)Nc3ccc(OC(F)F)cc3)c2c1` stands 1.63%; under `S=C(NCCCc1cnc[nH]1)NCCCN(Cc1ccc(Cl)c(Cl)c1)c1ccc(Br)cn1`, 12.9% (active).
Regarding `CCN1CCN(CCNC(=O)c2ccc(/C=C3/Sc4ccccc4N(Cc4cccc(C)c4)C3=O)cc2)CC1`, the activation was 9.47% (active).
Under `CC(=O)Nc1ccc(-c2csc(NC(=O)Nc3ccccc3)n2)cc1` stands 26.9% (active).
As for `CCC(=O)c1cc2c(cc1NC(=O)c1cccs1)OCCO2`, the figure is 6.01%; as for `COc1cccc(-c2cnc3c(NC(C)=O)cc(-c4cc(F)ccc4OC)cn23)c1`, 27.2% (active); as for `Cc1cccc(NC(=O)Nc2cccc(Oc3c(F)c(F)c(F)c(F)c3F)c2)c1`, -1.61%.
Take `CSc1ccc(/C=N\NC(=O)COc2ccc(Cl)cc2Br)cc1`: the activation is 4.69%.
Under `Cc1ccc(-n2nc(C)c(/C=N/NC(=O)c3cccs3)c2Cl)cc1` stands 12% (active); under `N#CCC(=O)N/N=C/c1cn(Cc2ccc3ccccc3c2)c2ccccc12`, 2.4%; under `CCn1c(SCC(=O)Nc2cccc(F)c2)nnc1-c1cc2cc(Br)ccc2o1`, 2.27%.
In the case of `Cc1cccc(C)c1OC(=O)CSc1nnc(-c2ccccc2)o1`, the activation was 2.94%.
Regarding `COCCNc1nc(Nc2ccccc2Cl)c2sc(-c3ccccc3)cc2n1`, the activation was 11.8% (active).
Under `Cc1ccc(S(=O)(=O)NCCC(=O)Nc2ccc(C)c(Cl)c2)cc1C` stands 3.25%; under `COC(=O)c1nc2n(n1)C(c1ccc([N+](=O)[O-])cc1)C(C(=O)Nc1ccc(Cl)cc1)=C(C)N2` (configuration not stated), -3.03%.
In the case of `C=CCn1c(SCC(=O)c2ccc(Br)cc2)nnc1C(C)NC(=O)Cc1ccc(OC)cc1` (configuration not stated), the activation is 3.84%.
Consider `COc1ccccc1-c1cc(NC(C)=O)c2ncc(-c3ccc(F)cc3)n2c1`, for which the activation is 15.2% (active).
As to `O=C(NC(c1ccc(-c2ccccc2)cc1)c1cnccn1)C1CCN(CCOc2ccc(Cl)cc2Cl)CC1` (configuration not stated), the activation was 7.32%.
Under `CCN1C[C@@H]2[C@@H]3C(=O)N(Cc4ccccc4)C(=O)[C@@H]3[C@](Cc3ccccc3)(C(=O)OC)N2C1=NC1CCCCC1` stands 17% (active).
Under `O=C(NCCc1c[nH]c2ccc(Cl)cc12)c1ccc([N+](=O)[O-])cc1` stands 3.47%.
Under `COc1cc(/C=C(\C#N)C(=O)Nc2ccc3ccccc3c2)c([N+](=O)[O-])cc1OC` stands 5.51%; under `Cc1ccc(C(=O)Nc2ccc(NC(=O)c3cccs3)cc2)c(C)c1`, 2.47%; under `CSc1nc2sc3c(c2c(=O)[nH]1)CCc1ccccc1-3`, 9.67% (active).
With `Cc1nn2cc(-c3ccc(Cl)cc3)cnc2c1Br`, the activation was -1.24%.
Under `CCN(CC)S(=O)(=O)c1ccc(C)c(NC(=O)COc2ccc(Br)cc2Cl)c1` stands 12.9% (active).
Turning to `Clc1ccccc1Nc1nc(NCc2cccs2)nc2ccsc12`, the activation is 2.53%.
As for `COc1cc(NC(=O)c2cncc(-c3ccc(C#N)cc3)c2)cc(C(=O)Nc2cccc(C(F)(F)F)c2)c1`, the figure is 2.95%.
For `COc1ccc(S(=O)(=O)N2CCC(C(=O)OCC(=O)c3ccccc3)CC2)cc1[N+](=O)[O-]`, the activation was 5.6%.
As for `Cc1ccc(-c2csc(SCC(=O)Nc3cc(C)on3)n2)cc1`, the figure is 3.04%.
As for `CC(=O)Nc1ccc(NC(=O)c2sc3nc4c(c(-c5ccc(C)cc5)c3c2N)CCC4)cc1`, the figure is 5.71%; as for `Cn1c(=S)sc2ccc3ccccc3c21`, 2.83%.
As for `Fc1ccccc1/C=N/Nc1cc(N2CCCCC2)ncn1`, the figure is -2.37%; as for `O=C(CCCN1C(=O)/C(=C\c2ccco2)SC1=S)Nc1cccc2ccccc12`, -0.83%; as for `CCOc1ccc(/C=C/C(=O)OCC(=O)c2ccccc2OC)cc1OC`, 4.4%.
Turning to `COCCN(CCOC)S(=O)(=O)c1ccc(C(=O)Nc2nc3c(s2)CCc2ccccc2-3)cc1`, the activation was 0.54%.
Under `CCN(CC)c1ccc(C(=O)N/N=C/c2ccc(N3CCOCC3)cc2)cc1` stands 3.23%.

These data come from PubChem BioAssay AID602192 (The Scripps Research Institute Molecular Screening Center, 2012).
